# Data reported in PubChem BioAssay AID1259343 (VanderVen Lab, College of Veterinary Medicine, Cornell …, 2017).
# About 2,900 (47%) of roughly 6,200 compounds were called active. Rule as the data show it: active = inhibition above about 50%; inactive = the rest. So high a share suggests a set chosen from earlier hits. Some of the results follow.
# Assay: Mycobacterium tuberculosis growth inhibition, primary screen (AID 1259343)
# Settings: inhibition: at 10 µM, active compounds read high; outcome: 10 uM
row,Compound,inhibition
1,O=C(Nc1ccc(-c2cscn2)cc1)C1CCCN(C(=O)c2cccs2)C1 (centres undefined),58.2% (active)
2,Cc1nn(-c2ccccc2)c2[nH]cc(C(=O)Nc3ccccc3)c(=O)c12,53.1% (active)
3,N#Cc1c(SCc2ccccc2Cl)sc2c(=O)[nH]c(=O)[nH]c12,67.2% (active)
4,CN[C@H](CC(C)C)C(=O)N[C@H]1C(=O)N[C@@H](CC(N)=O)C(=O)N[C@H]2C(=O)N[C@H]3C(=O)N[C@H](C(=O)N[C@H](C(=O)O)c4cc(O)cc(O)c4-c4cc3ccc4O)[C@H](O)c3ccc(c(Cl)c3)Oc3cc2cc(c3O[C@@H]2O[C@H](CO)[C@@H](O)[C@H](O)[C@H]2O[C@H]2C[C@](C)(N)[C@H](O)[C@H](C)O2)Oc2ccc(cc2Cl)[C@H]1O,49.3% (inactive)
5,CCNC(=O)NC(=O)CSc1nnc(Nc2ccc(C(C)C)cc2)s1,85% (active)
6,COC(=O)CSCCOc1ccc(OCCSCC(=O)OC)cc1,88.5% (active)
7,O=S(=O)(CCCOc1ccc2c(c1)OCO2)NC1CCCCCC1,93% (active)
8,Cc1ccccc1OCC(=O)Nc1ccc(-n2ccnc2)cc1C(F)(F)F,8.11% (inactive)
9,Cc1cc2c(F)ccc(C)c2nc1N1CCC(O)(C(=O)O)CC1,86% (active)
10,CSc1nc2c(c(=O)n(C)c(=O)n2C)n1CCCc1ccccc1,28.2% (inactive)
11,CCC(=NNC(=O)c1ccc(F)cc1)c1cc(Cl)cc(Cl)c1O,53.1% (active)
12,COc1ccc(NC(=O)CSc2cc(C)ccc2C)cc1Cl,88.7% (active)
13,Cc1ccc(NS(=O)(=O)c2ccc(C)c(F)c2)c(C(=O)O)c1,8.32% (inactive)
14,COc1ccc(OCCCOc2cccc(Cl)c2Cl)cc1,18.8% (inactive)
15,Nc1cc(S(=O)(=O)N2CCCCC2)ccc1Oc1ccc(Cl)cc1,16.6% (inactive)
16,COc1ccc(NC(=O)c2sc(=O)n(CCOc3ccc(F)cc3)c2C)cc1OC,27.4% (inactive)
17,Cc1ccccc1C(=O)OC1CCCN(C)C1 (centres undefined),-3.69% (inactive)
18,O=S(=O)(c1cc(Br)ccc1Br)N1CCCc2ccccc21,7.14% (inactive)
19,CN(Cc1c(F)cccc1Cl)c1cncc(-n2cccn2)n1,83.7% (active)
20,O=C(/C=C/c1ccc(O)c(O)c1)OCCc1ccccc1,102% (active)
21,Cc1nc2cc(NC(=O)CN(C)S(=O)(=O)c3ccc(F)cc3)ccc2o1,23.8% (inactive)
22,CC(C)c1noc(C(C)Nc2ccc3c(c2)CCO3)n1 (centres undefined),1.87% (inactive)
23,O=C(C1c2ccccc2Oc2ccccc21)N(C(=O)N1CCCCC1)c1ccccc1,3.02% (inactive)
24,COc1ccc(NC(=O)c2ccc(=O)n(C)c2)cc1Br,2.47% (inactive)
25,c1ccc(CC(Cc2ccccc2)=NNc2nncc3ccccc23)cc1,9.04% (inactive)
26,Fc1ccc(C=Cc2ccc3ccccc3n2)cc1,32.5% (inactive)

row,Compound,inhibition
1,O=C(NCCCOCc1ccccc1)c1cc(Cl)c[nH]1,77.7% (active)
2,Cc1ccc(CSc2nc(CC(=O)O)cs2)cc1,31.9% (inactive)
3,Cc1ccn2c(=O)nc(SCc3ccc(Cl)cc3)nc2c1,77.5% (active)
4,O=C(CCl)Nc1cc([N+](=O)[O-])ccc1Cl,71.2% (active)
5,Fc1ccccc1-c1noc2nc(OCc3ccccn3)ccc12,90.2% (active)
6,COCC(=O)Nc1ccc(Oc2cccc(C)c2)cc1,76.6% (active)
7,CC(C)Cc1noc(CCCNC(=O)Nc2cccc(Cl)c2)n1,55.1% (active)
8,CCOC(=O)CC(=O)N1CCC(c2nc(-c3ccc(Cl)cc3)no2)CC1,57.3% (active)
9,NC(=O)c1ccsc1NC(=O)c1ccc([N+](=O)[O-])s1,-3.4% (inactive)
10,COc1ccc(Nc2ccc(Nc3ccc([N+](=O)[O-])cc3[N+](=O)[O-])cc2)cc1,94.7% (active)
11,COc1cc(NC(=O)c2ccc3c(c2)NC(=O)CS3)cc(OC)c1,62.6% (active)
12,CCCCCCSc1nnc2[nH]c(=O)cc(N)n12,inactive
13,Cc1noc(C)c1C(=O)Nc1nc2cc(C(C)(C)C)ccc2o1,100% (active)
14,CC(c1nc(-c2cccs2)no1)N1CCC(c2ccccc2)CC1 (centres undefined),-41.5% (inactive)
15,Cc1cc(C)nc(Nc2cccc(OCc3nc(-c4cccs4)no3)c2)n1,29.2% (inactive)
16,CCCCc1ccc(N2C(N)=CS/C2=C(/C#N)S(=O)(=O)c2ccccc2)cc1,89.6% (active)
17,Cc1cc2cc(C(=O)N3CCCC(C(=O)Nc4ccc(-c5ccco5)cc4)C3)ccc2o1 (centres undefined),-11.5% (inactive)
18,Cc1ccc(NC2OC(CO)C(O)C(O)C2O)cc1Br (centres undefined),84.8% (active)
19,O=C(c1ccccc1)n1sc(=O)c2ccccc21,61.1% (active)
20,N#Cc1c(Cl)cccc1Oc1cccc(C(=O)O)c1,6.19% (inactive)
21,Oc1ccc(Oc2ncc(Cl)cc2Cl)cc1,38.9% (inactive)
22,CCc1c(C)nc(-n2nc(C)cc2NC(=O)/C=C/c2ccc(OC)c(OC)c2)[nH]c1=O,99.3% (active)
23,Cn1c(SCC(N)=O)nc2scc(-c3ccc(F)cc3)c2c1=O,66.5% (active)
24,Fc1ccc(CN2CCN(c3cc(Oc4ccc(F)cc4Cl)ncn3)CC2)cc1,39.7% (inactive)
25,Cc1nc(-n2nc(-c3ccco3)cc2NC(=O)CC(C)C)[nH]c(=O)c1C,101% (active)
26,CCOc1ccc(NC(=O)CCSc2nnc(C)s2)cc1,91.3% (active)

row,Compound,inhibition
1,Clc1ccc(-c2nnc(CSc3nncs3)o2)cc1,97.2% (active)
2,O=S(=O)(Nc1cnc(-c2ccccc2)nc1)c1ccc(F)c(F)c1,58.3% (active)
3,CN1N=C(CC(=O)Nc2ccc(-n3nccc3C(F)(F)F)cc2)CC1=O,87.8% (active)
4,O=C(Nc1ccccc1-c1cn2c(CN3CCNCC3)csc2n1)c1cnc2ccccc2n1,74.8% (active)
5,O=C(Nc1cccc(/C=C/c2ccccn2)c1)C1CCCC1,97.1% (active)
6,O=C1N(Cc2ccccc2)C(c2ccc(C(F)(F)F)cc2)C1(F)F (centres undefined),79.7% (active)
7,CNc1nc(=S)[nH]c2ccccc12,72.5% (active)
8,Cc1nc(SCC(=O)N(C)Cc2ccsc2)c(C(N)=O)c(C)c1C,-7.74% (inactive)
9,CC(CCc1ccccc1)NC(=O)NCCC1CCCC1 (centres undefined),-6.93% (inactive)
10,Nc1ncc(N=Nc2cccc(C(F)(F)F)c2)s1,2.91% (inactive)
11,COc1ccc(COc2ccc(Cl)cc2C(N)=O)cc1F,27.6% (inactive)
12,Cc1cc(/C=C(/Cl)c2nc(-c3cccs3)no2)cc(C)c1O,32.2% (inactive)
13,CCN1CCc2c(sc(NC(=O)c3ccco3)c2-c2nc3ccccc3s2)C1,87.1% (active)
14,COc1ccc(NC(C)c2nc(-c3ccco3)no2)cc1 (centres undefined),94.9% (active)
15,CCC(C)(C)C1CCC(NC(=O)c2cccc(-n3cnnn3)c2)CC1 (centres undefined),24.6% (inactive)
16,O=[N+]([O-])c1ccc(Sc2nnc(-c3ccco3)o2)c([N+](=O)[O-])c1,57.5% (active)
17,CCOC(=O)c1nn(-c2cccc(Cl)c2)c2nc(-c3cccs3)c(C#N)c(=O)n12,52.1% (active)
18,O=S(=O)(Nc1cccc(F)c1)c1cc(Br)ccc1Br,29.6% (inactive)
19,CCN(CC)c1cc(-c2ccccc2)nc(SCc2cccc(C(=O)O)c2)n1,8.57% (inactive)
20,O=C(Nc1ccc(Oc2cccnc2)cc1)C1CCN(Cc2cc(Cl)ccc2O)CC1,77.8% (active)
21,O=C(CSc1nnc(SCc2ccccc2)s1)NN=Cc1ccc([N+](=O)[O-])cc1,83.1% (active)
22,COc1cccc(OCCN2CCN(c3ncnc4c3cnn4-c3ccccc3)CC2)c1,64% (active)
23,Cc1csc(Sc2ccc(NC(=O)c3cnn(C)c3C)cc2)n1,16.3% (inactive)
24,COc1ccc(OCC(=O)Nc2cc(-c3cccs3)nn2-c2nc(C)cc(=O)[nH]2)cc1,99.1% (active)
25,CC(=O)O[C@H]1CC[C@@]2(C)C(=CC[C@@H]3[C@H]2CC[C@]2(C)C(c4cccnc4)=CC[C@@H]32)C1,27.2% (inactive)
26,COc1ccc(F)cc1Oc1ccc2c(C3CC3)noc2n1,30% (inactive)

row,Compound,inhibition
1,CC(=O)Nc1cc(C)nn1-c1nc(C)c(C)c(=O)[nH]1,101% (active)
2,Cc1ccc2oc(CN3CCN(c4cc(N)nc(N)n4)CC3)c(C)c2c1,34.6% (inactive)
3,NC(c1csc(Nc2nncc3ccccc23)n1)c1ccccc1Cl (centres undefined),58.8% (active)
4,CCC(=O)Nc1sc2c(c1-c1nc3ccccc3s1)CCN(CC)C2,60.8% (active)
5,O=S(=O)(Nc1c(F)cccc1F)c1c(Cl)cccc1Cl,78.8% (active)
6,O=C(Nc1ccc(Oc2ccccc2)cc1)C1=COCCO1,49.4% (inactive)
7,CC1CCN(C(=O)Nc2ccc(Br)cc2)CC1,30.1% (inactive)
8,CCCc1cc(=O)[nH]c(-n2nc(C)cc2NC(=O)CCc2ccccc2)n1,-14.3% (inactive)
9,CN(C)Cc1ccc2ccc3cccc4ccc1c2c34,90.5% (active)
10,O=C(C1CC1)N1CCC(NCc2ccc(-c3cccc(Br)c3)s2)CC1,44.8% (inactive)
11,Cc1ccc(-c2c(C)nn3c(NCC(C)C)cc(C)nc23)cc1,47.5% (inactive)
12,Fc1ccc(NC(=S)NC2CCCCC2)c(F)c1F,18.1% (inactive)
13,O=C(CSC1CCCCC1)NC1CCCC1,-47.7% (inactive)
14,C/C=C/c1cc(C(=O)Nc2nc(C)cs2)cc(OC)c1OC,57.2% (active)
15,COc1c(F)c(F)c(C(=O)C2C(=O)C=C(c3c(F)c(F)c(OC)c(F)c3F)OC2=O)c(F)c1F (centres undefined),36.4% (inactive)
16,O=[N+]([O-])c1ccc(N2CCN(Cc3c(F)cccc3Cl)CC2)cc1,86.5% (active)
17,CC1c2cccn2CCN1Cc1csc(Nc2ccccc2)n1 (centres undefined),20.8% (inactive)
18,CCCCn1c(O)c(C=Nc2ccccc2C(=O)O)c(C)c(C#N)c1=O,-10.6% (inactive)
19,ClC1(Cl)CC1Cn1c(Cc2ccccc2)nc2ccccc21 (centres undefined),25.7% (inactive)
20,c1ccc(C2=NN(c3ccccc3)CC2)cc1,-38.3% (inactive)
21,CC(=O)c1cc(CN2CCC(C(=O)Nc3cccc(-c4cccc(F)c4)c3)CC2)cs1,91.3% (active)
22,Cn1nc(C(=O)NCC23CC4CC(CC(C4)C2)C3)ccc1=O,77.1% (active)
23,CCc1c(C)nc(-n2nc(C)cc2NC(=O)c2cccc([N+](=O)[O-])c2)[nH]c1=O,99.7% (active)
24,Cc1nnc(NC(=O)c2ccc(C(F)(F)F)cc2)o1,101% (active)
25,COc1ccc(N2C(=O)C3N=NN(Cc4cccc(C)c4)C3C2=O)cc1Cl (centres undefined),79.6% (active)
26,CC(=O)c1ccc(OC(=O)COc2ccc(Oc3ccc(C)cc3)cc2)cc1,88.7% (active)
